ChEMBL document CHEMBL2218924, “A broad activity screen in support of a chemogenomic map for kinase signalling research and drug discovery” (Biochem J, 2013)

What was measured:
[1] = target: T1, Dual specificity tyrosine-phosphorylation-regulated kinase 2 (Homo sapiens) (UniProt Q92630); settings: at 1 µM
T1 sequence (whole entry): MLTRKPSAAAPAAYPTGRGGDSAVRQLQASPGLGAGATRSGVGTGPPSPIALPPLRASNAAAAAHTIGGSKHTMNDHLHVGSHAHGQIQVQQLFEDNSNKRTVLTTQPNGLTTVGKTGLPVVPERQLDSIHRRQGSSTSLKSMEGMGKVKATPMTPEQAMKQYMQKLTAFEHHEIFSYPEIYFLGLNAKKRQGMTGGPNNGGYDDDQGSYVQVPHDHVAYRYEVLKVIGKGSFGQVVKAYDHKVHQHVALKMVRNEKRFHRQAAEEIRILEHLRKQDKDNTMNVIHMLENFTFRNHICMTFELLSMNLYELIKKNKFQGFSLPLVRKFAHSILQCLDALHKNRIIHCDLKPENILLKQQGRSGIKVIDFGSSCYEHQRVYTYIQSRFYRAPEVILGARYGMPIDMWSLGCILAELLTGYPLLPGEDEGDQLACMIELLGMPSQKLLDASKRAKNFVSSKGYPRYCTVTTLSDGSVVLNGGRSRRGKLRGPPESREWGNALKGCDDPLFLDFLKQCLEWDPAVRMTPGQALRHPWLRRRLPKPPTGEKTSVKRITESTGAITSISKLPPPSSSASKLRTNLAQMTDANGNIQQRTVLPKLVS

[2] = target: T1, Dual specificity tyrosine-phosphorylation-regulated kinase 2 (Homo sapiens); settings: at 10 µM
[3] = target: Epidermal growth factor receptor (Homo sapiens) (UniProt P00533); settings: at 10 µM
[4] = target: Ephrin type-A receptor 5 (Homo sapiens) (UniProt P54756); settings: at 10 µM
[5] = target: T2, Serine/threonine-protein kinase 17A (Homo sapiens) (UniProt Q9UEE5); settings: at 1 µM
T2 sequence (whole entry): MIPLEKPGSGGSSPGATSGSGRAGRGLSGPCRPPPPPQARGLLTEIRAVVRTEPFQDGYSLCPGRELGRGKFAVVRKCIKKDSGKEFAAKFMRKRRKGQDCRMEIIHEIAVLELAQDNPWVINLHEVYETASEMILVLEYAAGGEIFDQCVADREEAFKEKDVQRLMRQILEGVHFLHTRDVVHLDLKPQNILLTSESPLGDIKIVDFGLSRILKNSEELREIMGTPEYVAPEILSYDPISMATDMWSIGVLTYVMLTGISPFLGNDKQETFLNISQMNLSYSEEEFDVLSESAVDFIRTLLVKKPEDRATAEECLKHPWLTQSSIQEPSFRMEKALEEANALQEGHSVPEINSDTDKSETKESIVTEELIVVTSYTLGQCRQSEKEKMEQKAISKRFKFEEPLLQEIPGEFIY

[6] = target: T2, Serine/threonine-protein kinase 17A (Homo sapiens); settings: at 10 µM
[7] = target: T3, Ephrin type-A receptor 1 (Homo sapiens) (UniProt P21709); settings: at 1 µM
T3 sequence (whole entry): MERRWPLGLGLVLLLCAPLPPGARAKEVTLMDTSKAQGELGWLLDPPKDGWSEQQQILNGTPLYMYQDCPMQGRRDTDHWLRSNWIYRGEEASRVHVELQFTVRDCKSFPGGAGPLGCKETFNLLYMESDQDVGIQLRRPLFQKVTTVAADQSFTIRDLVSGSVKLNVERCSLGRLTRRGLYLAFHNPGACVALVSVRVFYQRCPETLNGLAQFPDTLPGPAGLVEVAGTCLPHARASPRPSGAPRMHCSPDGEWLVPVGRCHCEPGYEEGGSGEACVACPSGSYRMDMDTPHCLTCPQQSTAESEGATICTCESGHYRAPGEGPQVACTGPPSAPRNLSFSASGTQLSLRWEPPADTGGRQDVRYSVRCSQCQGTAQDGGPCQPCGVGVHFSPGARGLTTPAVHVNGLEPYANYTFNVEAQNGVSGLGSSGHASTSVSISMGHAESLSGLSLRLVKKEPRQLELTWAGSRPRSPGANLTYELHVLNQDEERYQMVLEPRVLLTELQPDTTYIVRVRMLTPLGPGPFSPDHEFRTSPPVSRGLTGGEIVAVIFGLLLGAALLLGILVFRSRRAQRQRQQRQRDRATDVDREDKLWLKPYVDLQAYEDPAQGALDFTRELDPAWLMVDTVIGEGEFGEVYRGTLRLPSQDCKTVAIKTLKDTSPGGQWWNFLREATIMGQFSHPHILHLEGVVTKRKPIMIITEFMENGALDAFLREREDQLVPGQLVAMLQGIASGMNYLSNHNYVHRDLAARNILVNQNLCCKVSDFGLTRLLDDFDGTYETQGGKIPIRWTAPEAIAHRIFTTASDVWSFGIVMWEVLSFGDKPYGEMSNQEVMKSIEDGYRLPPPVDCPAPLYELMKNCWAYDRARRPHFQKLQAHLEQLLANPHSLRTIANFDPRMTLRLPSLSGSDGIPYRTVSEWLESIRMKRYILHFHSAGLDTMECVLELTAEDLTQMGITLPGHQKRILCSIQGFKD

[8] = target: T3, Ephrin type-A receptor 1 (Homo sapiens); settings: at 10 µM
[9] = target: Ephrin type-A receptor 2 (Homo sapiens) (UniProt P29317); settings: at 1 µM
[10] = target: Ephrin type-A receptor 2 (Homo sapiens) (UniProt P29317); settings: at 10 µM
[11] = target: T4, Ephrin type-A receptor 3 (Homo sapiens) (UniProt P29320); settings: at 1 µM
T4 sequence (whole entry): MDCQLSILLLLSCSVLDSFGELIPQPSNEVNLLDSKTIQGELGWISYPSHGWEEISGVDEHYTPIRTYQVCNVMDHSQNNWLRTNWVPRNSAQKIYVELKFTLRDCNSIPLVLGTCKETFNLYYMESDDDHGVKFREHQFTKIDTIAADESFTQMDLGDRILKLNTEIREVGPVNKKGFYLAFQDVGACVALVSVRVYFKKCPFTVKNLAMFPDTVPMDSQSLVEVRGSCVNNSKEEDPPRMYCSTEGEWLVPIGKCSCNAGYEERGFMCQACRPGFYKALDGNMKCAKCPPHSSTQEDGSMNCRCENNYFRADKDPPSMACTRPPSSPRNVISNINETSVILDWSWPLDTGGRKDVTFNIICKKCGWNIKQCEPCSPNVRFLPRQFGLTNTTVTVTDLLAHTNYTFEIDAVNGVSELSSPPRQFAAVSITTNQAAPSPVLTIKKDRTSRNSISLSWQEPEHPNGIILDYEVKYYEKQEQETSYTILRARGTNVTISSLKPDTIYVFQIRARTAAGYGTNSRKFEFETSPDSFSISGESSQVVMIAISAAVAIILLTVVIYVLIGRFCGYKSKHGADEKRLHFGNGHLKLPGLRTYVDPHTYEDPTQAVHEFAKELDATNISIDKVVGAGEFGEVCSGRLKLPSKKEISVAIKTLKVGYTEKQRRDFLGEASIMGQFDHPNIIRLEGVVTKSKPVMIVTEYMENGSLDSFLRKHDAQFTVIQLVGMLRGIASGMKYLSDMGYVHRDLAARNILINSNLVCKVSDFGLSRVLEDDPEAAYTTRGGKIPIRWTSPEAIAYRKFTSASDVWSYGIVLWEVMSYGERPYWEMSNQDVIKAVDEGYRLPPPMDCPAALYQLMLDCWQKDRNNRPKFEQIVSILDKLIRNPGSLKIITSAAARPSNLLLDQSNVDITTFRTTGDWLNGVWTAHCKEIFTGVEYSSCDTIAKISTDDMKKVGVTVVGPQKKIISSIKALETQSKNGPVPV

[12] = target: T4, Ephrin type-A receptor 3 (Homo sapiens); settings: at 10 µM
[13] = target: Ephrin type-A receptor 4 (Homo sapiens) (UniProt P54764); settings: at 1 µM
[14] = target: Ephrin type-A receptor 4 (Homo sapiens) (UniProt P54764); settings: at 10 µM
[15] = target: Ephrin type-A receptor 5 (Homo sapiens) (UniProt P54756); settings: at 1 µM
[16] = target: Ephrin type-A receptor 7 (Homo sapiens) (UniProt Q15375); settings: at 1 µM
[17] = target: Ephrin type-A receptor 7 (Homo sapiens) (UniProt Q15375); settings: at 10 µM
[18] = target: T5, Ephrin type-A receptor 8 (Homo sapiens) (UniProt P29322); settings: at 1 µM
T5 sequence (whole entry): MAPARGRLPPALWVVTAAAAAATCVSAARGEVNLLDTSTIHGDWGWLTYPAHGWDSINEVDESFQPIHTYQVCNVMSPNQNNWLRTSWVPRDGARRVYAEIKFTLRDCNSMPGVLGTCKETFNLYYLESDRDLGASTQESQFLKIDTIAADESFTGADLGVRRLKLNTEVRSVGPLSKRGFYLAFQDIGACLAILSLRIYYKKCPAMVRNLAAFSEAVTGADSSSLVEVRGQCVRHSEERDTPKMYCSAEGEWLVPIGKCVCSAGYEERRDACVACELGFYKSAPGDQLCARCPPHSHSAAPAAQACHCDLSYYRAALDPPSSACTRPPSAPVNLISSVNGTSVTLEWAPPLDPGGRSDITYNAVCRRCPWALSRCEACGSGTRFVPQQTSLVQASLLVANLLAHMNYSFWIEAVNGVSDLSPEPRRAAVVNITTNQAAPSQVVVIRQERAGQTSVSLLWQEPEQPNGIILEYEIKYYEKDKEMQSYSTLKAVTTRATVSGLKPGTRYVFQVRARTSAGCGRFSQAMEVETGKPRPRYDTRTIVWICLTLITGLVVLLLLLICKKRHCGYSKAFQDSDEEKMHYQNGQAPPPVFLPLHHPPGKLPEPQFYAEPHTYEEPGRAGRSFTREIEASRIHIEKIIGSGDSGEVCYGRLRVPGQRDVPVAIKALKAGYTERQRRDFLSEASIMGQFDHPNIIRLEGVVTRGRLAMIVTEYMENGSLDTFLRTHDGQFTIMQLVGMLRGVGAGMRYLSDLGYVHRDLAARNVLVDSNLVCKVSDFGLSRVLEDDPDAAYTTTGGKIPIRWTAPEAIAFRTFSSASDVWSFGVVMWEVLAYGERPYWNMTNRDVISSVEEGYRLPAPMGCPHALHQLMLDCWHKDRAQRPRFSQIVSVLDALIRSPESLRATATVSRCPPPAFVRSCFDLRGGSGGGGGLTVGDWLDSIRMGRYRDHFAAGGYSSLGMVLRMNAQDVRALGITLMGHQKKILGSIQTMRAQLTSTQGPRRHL

[19] = target: T5, Ephrin type-A receptor 8 (Homo sapiens); settings: at 10 µM
[20] = target: T6, Ephrin type-B receptor 1 (Homo sapiens) (UniProt P54762); settings: at 1 µM
T6 sequence (whole entry): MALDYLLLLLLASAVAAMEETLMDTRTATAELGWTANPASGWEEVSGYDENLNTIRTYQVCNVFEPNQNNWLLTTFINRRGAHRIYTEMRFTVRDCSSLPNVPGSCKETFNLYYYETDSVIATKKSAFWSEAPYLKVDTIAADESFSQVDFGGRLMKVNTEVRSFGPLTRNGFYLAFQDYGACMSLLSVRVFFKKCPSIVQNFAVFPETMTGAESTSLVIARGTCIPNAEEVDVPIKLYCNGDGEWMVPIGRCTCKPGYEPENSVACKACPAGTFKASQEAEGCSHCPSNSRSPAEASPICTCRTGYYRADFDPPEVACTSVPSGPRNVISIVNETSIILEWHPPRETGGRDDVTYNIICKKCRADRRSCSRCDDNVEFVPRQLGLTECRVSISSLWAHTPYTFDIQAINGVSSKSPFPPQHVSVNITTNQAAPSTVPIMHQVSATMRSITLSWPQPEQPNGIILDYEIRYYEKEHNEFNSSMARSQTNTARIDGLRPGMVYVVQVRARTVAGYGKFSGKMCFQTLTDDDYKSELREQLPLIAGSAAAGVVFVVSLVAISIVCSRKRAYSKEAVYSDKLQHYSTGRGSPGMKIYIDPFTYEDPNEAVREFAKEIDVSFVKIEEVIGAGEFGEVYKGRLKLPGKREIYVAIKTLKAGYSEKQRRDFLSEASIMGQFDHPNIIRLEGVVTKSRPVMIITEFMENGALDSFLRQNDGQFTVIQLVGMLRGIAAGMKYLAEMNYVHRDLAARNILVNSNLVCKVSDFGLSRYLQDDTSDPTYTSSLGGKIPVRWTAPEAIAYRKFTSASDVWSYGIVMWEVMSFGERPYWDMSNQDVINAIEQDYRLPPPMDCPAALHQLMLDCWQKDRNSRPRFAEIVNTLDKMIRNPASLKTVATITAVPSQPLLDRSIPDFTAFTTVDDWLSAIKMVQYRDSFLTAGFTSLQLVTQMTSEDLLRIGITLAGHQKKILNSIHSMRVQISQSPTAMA

Sequence of Ephrin type-A receptor 4 (Homo sapiens) (P54764 whole entry): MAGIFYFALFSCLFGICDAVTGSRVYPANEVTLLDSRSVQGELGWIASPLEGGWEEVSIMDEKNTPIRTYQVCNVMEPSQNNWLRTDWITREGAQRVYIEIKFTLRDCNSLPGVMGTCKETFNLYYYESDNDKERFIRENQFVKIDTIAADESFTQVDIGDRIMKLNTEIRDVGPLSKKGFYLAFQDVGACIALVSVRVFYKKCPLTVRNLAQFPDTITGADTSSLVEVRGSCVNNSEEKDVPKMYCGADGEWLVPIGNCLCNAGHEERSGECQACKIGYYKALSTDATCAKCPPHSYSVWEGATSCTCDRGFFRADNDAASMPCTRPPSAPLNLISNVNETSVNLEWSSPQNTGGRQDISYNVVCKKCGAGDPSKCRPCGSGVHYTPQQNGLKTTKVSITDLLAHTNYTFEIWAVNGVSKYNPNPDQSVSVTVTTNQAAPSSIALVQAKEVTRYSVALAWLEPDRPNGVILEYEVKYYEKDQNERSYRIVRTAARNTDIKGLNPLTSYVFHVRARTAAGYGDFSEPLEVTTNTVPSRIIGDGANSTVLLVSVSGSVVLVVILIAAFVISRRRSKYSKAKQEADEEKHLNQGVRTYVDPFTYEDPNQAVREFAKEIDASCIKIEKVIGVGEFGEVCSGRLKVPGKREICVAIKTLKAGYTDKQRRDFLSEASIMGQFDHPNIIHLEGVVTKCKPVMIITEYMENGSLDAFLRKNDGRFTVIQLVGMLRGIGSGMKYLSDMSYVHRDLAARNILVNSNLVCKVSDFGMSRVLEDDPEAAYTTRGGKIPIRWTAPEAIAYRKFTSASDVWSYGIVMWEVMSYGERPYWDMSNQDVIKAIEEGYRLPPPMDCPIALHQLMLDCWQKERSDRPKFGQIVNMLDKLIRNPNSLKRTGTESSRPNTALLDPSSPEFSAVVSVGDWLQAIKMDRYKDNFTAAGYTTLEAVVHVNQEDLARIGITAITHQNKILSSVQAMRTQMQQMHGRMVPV
Sequence of Ephrin type-A receptor 2 (Homo sapiens) (P29317 whole entry): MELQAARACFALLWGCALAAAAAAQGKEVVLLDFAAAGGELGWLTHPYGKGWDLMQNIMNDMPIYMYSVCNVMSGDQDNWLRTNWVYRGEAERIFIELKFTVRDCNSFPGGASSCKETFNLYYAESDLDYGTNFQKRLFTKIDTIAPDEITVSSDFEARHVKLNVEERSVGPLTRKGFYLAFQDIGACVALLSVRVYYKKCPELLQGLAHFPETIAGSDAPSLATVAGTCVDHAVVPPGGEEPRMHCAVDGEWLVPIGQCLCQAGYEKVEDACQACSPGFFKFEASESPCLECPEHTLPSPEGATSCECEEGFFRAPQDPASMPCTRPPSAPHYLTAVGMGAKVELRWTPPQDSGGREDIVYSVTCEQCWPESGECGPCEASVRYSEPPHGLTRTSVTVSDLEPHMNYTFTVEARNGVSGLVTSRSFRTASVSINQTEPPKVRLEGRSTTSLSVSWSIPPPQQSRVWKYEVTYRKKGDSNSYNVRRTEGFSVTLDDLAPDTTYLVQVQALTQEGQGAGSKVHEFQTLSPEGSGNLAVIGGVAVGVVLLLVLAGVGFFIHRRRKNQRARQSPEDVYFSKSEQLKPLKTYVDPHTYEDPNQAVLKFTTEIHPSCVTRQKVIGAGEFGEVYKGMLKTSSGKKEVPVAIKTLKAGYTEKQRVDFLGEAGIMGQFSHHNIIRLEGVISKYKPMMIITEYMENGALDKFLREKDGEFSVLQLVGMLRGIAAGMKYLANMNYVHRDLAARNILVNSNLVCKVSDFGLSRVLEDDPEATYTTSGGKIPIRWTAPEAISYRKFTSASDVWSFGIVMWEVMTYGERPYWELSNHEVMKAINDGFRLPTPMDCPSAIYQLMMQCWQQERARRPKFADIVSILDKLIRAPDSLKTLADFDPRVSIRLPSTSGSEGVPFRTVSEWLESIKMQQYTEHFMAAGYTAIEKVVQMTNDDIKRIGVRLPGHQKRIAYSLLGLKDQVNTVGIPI
Sequence of Ephrin type-A receptor 5 (Homo sapiens) (P54756 whole entry): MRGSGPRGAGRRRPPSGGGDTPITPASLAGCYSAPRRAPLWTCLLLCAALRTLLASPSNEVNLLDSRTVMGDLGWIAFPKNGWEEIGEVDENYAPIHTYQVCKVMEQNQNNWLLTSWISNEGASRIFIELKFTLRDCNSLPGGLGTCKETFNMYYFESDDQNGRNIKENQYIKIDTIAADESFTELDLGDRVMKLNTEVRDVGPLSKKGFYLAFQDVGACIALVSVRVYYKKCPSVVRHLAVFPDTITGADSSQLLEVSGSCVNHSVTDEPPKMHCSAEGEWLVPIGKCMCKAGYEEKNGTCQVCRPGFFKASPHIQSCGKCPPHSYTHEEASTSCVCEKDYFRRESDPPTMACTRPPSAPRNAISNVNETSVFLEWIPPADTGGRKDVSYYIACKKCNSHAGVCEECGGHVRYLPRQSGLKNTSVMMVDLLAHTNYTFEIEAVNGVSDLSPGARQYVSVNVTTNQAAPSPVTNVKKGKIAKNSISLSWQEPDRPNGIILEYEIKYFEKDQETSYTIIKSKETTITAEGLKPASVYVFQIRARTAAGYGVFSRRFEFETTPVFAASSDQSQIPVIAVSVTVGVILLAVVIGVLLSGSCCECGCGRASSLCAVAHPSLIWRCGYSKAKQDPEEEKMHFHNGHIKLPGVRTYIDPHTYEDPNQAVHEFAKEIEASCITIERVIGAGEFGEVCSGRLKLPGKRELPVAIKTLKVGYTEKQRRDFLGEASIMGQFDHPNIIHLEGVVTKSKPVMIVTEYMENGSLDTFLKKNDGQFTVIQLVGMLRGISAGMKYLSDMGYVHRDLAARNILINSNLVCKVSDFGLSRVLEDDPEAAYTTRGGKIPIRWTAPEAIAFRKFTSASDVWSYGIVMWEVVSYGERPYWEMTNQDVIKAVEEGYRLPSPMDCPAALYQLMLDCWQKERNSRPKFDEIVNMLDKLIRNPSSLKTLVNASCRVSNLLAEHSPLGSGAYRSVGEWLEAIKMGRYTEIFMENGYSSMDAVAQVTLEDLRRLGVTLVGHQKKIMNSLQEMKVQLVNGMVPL
Sequence of Ephrin type-A receptor 7 (Homo sapiens) (Q15375 28-998 limits assumed): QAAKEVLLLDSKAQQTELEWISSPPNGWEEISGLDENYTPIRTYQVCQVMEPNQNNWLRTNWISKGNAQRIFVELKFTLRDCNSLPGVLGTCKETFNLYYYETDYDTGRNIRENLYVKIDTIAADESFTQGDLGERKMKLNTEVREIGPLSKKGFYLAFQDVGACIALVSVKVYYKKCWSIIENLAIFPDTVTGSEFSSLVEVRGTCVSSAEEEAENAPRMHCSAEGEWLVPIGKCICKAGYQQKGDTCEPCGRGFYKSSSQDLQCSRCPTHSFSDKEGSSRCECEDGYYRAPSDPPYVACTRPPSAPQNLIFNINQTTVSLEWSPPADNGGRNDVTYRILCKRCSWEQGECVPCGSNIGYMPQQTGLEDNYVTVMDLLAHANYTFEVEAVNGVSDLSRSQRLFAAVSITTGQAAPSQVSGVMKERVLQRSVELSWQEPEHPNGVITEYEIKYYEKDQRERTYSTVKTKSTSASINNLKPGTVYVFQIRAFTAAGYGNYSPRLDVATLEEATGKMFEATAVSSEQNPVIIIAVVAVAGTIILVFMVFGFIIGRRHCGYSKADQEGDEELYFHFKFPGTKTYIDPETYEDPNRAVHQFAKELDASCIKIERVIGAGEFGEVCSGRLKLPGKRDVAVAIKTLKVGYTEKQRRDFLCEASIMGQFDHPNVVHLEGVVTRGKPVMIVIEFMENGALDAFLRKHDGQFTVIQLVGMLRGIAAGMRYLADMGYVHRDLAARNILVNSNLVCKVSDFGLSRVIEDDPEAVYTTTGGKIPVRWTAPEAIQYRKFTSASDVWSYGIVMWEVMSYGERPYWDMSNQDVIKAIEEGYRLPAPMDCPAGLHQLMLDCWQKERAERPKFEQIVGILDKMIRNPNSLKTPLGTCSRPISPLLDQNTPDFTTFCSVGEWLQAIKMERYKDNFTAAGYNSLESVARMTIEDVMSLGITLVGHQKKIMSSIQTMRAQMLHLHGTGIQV

Structure (SMILES) | residual activity [1] [%] | residual activity [2] [%] | residual activity [3] [%] | residual activity [4] [%] | residual activity [5] [%] | residual activity [6] [%] | residual activity [7] [%] | residual activity [8] [%] | residual activity [9] [%] | residual activity [10] [%] | residual activity [11] [%] | residual activity [12] [%] | residual activity [13] [%] | residual activity [14] [%] | residual activity [15] [%] | residual activity [16] [%] | residual activity [17] [%] | residual activity [18] [%] | residual activity [19] [%] | residual activity [20] [%]
COc1ccc2c(c1)/C(=C/c1cnc[nH]1)C(=O)N2 | 77 | 16 | 97 | 81 | – | – | – | – | – | – | – | – | – | – | – | – | – | – | – | –
C[S+]([O-])c1ccc(-c2nc(-c3ccc(F)cc3)c(-c3ccncc3)[nH]2)cc1 (centres undefined) | 115 | 98 | – | 48 | 123 | 103 | 90 | 26 | 95 | 62 | 105 | 86 | 110 | 80 | 96 | 102 | 65 | 91 | 43 | 106
O=C1NC(=O)c2c1c1c3ccccc3n3c1c1c2c2ccccc2n1C1CCC3O1 | 91 | 58 | – | 92 | 16 | 8 | – | – | 94 | 98 | – | – | – | – | 94 | 100 | 100 | 96 | 94 | –
COC(=O)[C@@]1(O)C[C@H]2O[C@]1(C)n1c3ccccc3c3c4c(c5c6ccccc6n2c5c31)C(=O)NC4 | 2 | -4 | – | 13 | 0 | 1 | 3 | 0 | 44 | 8 | 42 | 5 | 83 | 43 | 66 | 32 | 4 | 78 | 40 | 39
